Laboratory results: PubChem BioAssay (NCI)
This is part of a sample that, as a whole, favours compounds with a hit. Of some 83,000 tested, about 20% had one in any assay.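 A percent growth of 40 corresponds to 60% growth inhibition; 0 means no net growth; -100 means all cells died. Active threshold: below 10.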 A number with no mark means an inactive call. Activity calls are given as the source filed them.

Assays:
Assay in all cases: NCI-60 one-dose screen, 48 h (100 = growth as untreated, 0 = no growth, -100 = all killed)
Details in all cases: 10 µM unless noted
HCT-15 colon = system: HCT-15 colon
HT29 colon = system: HT29 colon
SNB-75 CNS = system: SNB-75 CNS
SNB-19 CNS = system: SNB-19 CNS
U251 CNS = system: U251 CNS
PC-3 prostate = system: PC-3 prostate
SK-MEL-5 melanoma = system: SK-MEL-5 melanoma
LOX IMVI melanoma = system: LOX IMVI melanoma
SK-MEL-28 melanoma = system: SK-MEL-28 melanoma
SK-MEL-2 melanoma = system: SK-MEL-2 melanoma
SN12C renal = system: SN12C renal
UO-31 renal = system: UO-31 renal
TK-10 renal = system: TK-10 renal
ACHN renal = system: ACHN renal
CCRF-CEM leukemia = system: CCRF-CEM leukemia
MOLT-4 leukemia = system: MOLT-4 leukemia
CAKI-1 renal = system: CAKI-1 renal
A498 renal = system: A498 renal
EKVX NSCLC = system: EKVX NSCLC
UACC-62 melanoma = system: UACC-62 melanoma

SMILES | growth (HCT-15 colon) | growth (HT29 colon) | growth (SNB-75 CNS) | growth (SNB-19 CNS) | growth (U251 CNS) | growth (PC-3 prostate) | growth (SK-MEL-5 melanoma) | growth (LOX IMVI melanoma) | growth (SK-MEL-28 melanoma) | growth (SK-MEL-2 melanoma) | growth (SN12C renal) | growth (UO-31 renal) | growth (TK-10 renal) | growth (ACHN renal) | growth (CCRF-CEM leukemia) | growth (MOLT-4 leukemia) | growth (CAKI-1 renal) | growth (A498 renal) | growth (EKVX NSCLC) [%] | growth (UACC-62 melanoma)
Cc1cc(C)c(NC(=O)c2sc3nc4c(cc3c2N)CN(Cc2ccccc2)CC4)c(C)c1 | 21.7% | 7.19% (active) | 7.64% (active) | 42.9% | 32.9% | 22% | 26.1% | 38.7% | 57.1% | 24% | 23.9% | 26.5% | 67.6% | 45.7% | 16.6% | 25% |  |  |  | 
NC(=O)c1cccc(N2Cc3ccccc3OC3=C2C(=O)c2c(O)ccc(O)c2C3=O)c1 | -49.7% (active) | -55.8% (active) | 6.48% (active) | 1% (active) | -7.38% (active) | -44.5% (active) | -7.12% (active) |  | -85.6% (active) | -38.7% (active) | -53.5% (active) | -86.7% (active) | -99.7% (active) | -93.7% (active) | -8.27% (active) |  | -99.4% (active) | 62.1% |  | 
O=C1CCC(=O)N1Cc1ccccc1 | 99.9% | 101% | 80.4% | 110% | 101% | 100% | 102% | 90.5% | 101% | 95.1% | 104% | 98.1% | 92.2% | 101% | 108% | 101% | 94.2% | 85.8% |  | 
COc1ccc(C2NC3=C(CCCC3)C(C#N)(C#N)C2(C#N)C#N)cc1 (centres undefined) | 65.9% | 79.9% | 88.6% | 88.5% | 107% | 104% | 101% |  | 106% | 98.8% | 88.7% | 75.7% | 79.7% | 37.1% | 7.38% (active) | 9.29% (active) | 78% | 111% | 88.2 | 
C=C1C(=O)O[C@H]2[C@H]1CC/C(COC(=O)NCc1cc(OC)cc(OC)c1)=C\CC[C@@]1(C)O[C@@H]21 | 1.86% (active) | -40.2% (active) | 59.3% | 42.3% | 40.7% | 30.2% | 84.9% | -31% (active) | -20.2% (active) | 23.2% | 7.86% (active) | -58.4% (active) | -1.01% (active) | 5.79% (active) | 2.4% (active) | -3.45% (active) | -15.1% (active) | 68% | 40.5 | 
CCN(Cc1ccc(CN(CC)C(=O)C(Cl)(Cl)Cl)cc1)C(=O)C(Cl)(Cl)Cl | 94.2% | 77.5% | 87.7% | 106% | 91.6% | 64.9% | 71.2% | 78.3% | 96.2% | 89% | 97.8% | 78.7% | 96.1% | 91.1% |  | 29.9% | 72% | 82.6% | 68.3 | 
O=C(/C=C/CN1CCOCC1)Nc1cc2c(Nc3ccc(F)c(Cl)c3F)ncnc2cc1OCCOC(F)F | 38.1% | 43.3% | 21.5% | 70% | 81.2% | 46.1% | 50.4% |  | 77.5% | 85.6% | 34.4% | 22.9% | 33.9% | 14.2% | 94% | 69.5% | 15.9% | -5.14% (active) | 24.8 | 
Oc1ccc(Cl)cc1-c1cc(-c2ccc(Cl)cc2)n[nH]1 | 25% | 103% | 59.1% | 81.2% | 59.3% | 45.6% | 70.9% | 58.2% | 87.6% | 90.7% | 61.5% | 29% | 102% | 52.8% | 36.7% | 39.5% | 47.7% |  |  | 
COc1ccc(OC)c(C(=O)c2oc3ccc(Br)cc3c2N)c1 | 24.2% | 7.35% (active) | -29.4% (active) | 38.3% | 9.85% (active) | -1.02% (active) | 31.7% |  | 37.9% | -9.79% (active) | 39.4% | 27.5% |  | 50.7% | 4.72% (active) | 19.4% | 0.0162% (active) | -13.8% (active) |  | 10.9%
O=C(Nc1ccc(I)cc1)c1cc([N+](=O)[O-])ccc1O | 36.7% | 48.7% | 57% | 35.4% | 31.1% | 15.3% |  | 20.2% | 16.4% | -0.392% (active) | 34.3% | 22.5% | 40% | 48.8% | 28.4% | 18.8% | 30.9% | -27.9% (active) | 39.7 | 0.385% (active)
CCn1cc(C2NC(=O)c3cc(F)ccc3N2)c2cccc(Cl)c21 (centres undefined) | 9.89% (active) | 3.35% (active) | -24.9% (active) | 34.3% | -14.2% (active) | 22.3% | 19.3% | 16.5% | 58.2% | 17.5% | 29.8% | 42.6% | 50.4% | 33.5% | 5.2% (active) | 10.8% | 34% | -11.4% (active) | 37.6 | 
COc1ccc(/C=N/NC(=O)Cn2c(Cc3cccc4ccccc34)nc3ccccc32)cc1 | 95.7% | 108% | 102% | 92.2% | 99.7% | 83.2% | 96.1% | 88.3% | 109% | 99.5% | 93.1% | 72.1% | 105% | 107% | 91% | 69.5% | 83.8% | 85.5% |  | 
Cc1oc2nc[nH]c(=O)c2c1C(=O)/C=C/c1ccc(Cl)cc1 | 19.9% | 12.9% | -11.4% (active) | 42% | 24.3% | 34.2% | 37.5% | 8.44% (active) | 39.4% | 55.7% | 25.4% | 37.9% | 32.3% | 27.2% |  | 40.7% | 26.1% | 62.4% |  | 
Cc1cnc(NC(=O)C(Cc2ccccc2)NC(=O)c2ccccc2)s1 (centres undefined) | 79.9% | 55% | 83.6% | 93.3% | 92.2% | 70.7% | 25.5% | 55.9% | 88.9% | 43.2% | 76.1% | 26.7% | 79.2% | 68% | 81.3% | 40.8% | 92.4% | 92.6% | 78.5 | 
Clc1nc2ccccc2nc1CI | 74.9% | 117% | 89.2% | 103% | 113% | 89.6% | 83% | 8.23% (active) | 103% | 64.3% | 54.3% | 69.2% | 166% | 92.1% | -4.61% (active) | 20.2% | 97.8% | 120% |  | 
Cc1ccc2nc(SCn3nnc4ccccc4c3=O)[nH]c2c1 | 125% | 102% | 88% | 108% | 103% | 103% | 101% |  | 121% | 69.5% | 108% | 73.8% | 196% | 105% | 102% | 71.2% | 93.5% | 108% | 97.1 | 
CCC(c1cccc(Br)c1)C(C(=O)O)c1ccc(OC)cc1 (centres undefined) | 83.5% | 106% | 96% | 104% | 90.4% | 90.2% | 94.6% | 95.8% | 95.8% | 103% | 105% | 90.9% | 107% | 107% | 110% | 111% | 93.2% | 100% | 100 | 
